# Test results taken from the supplement of paper PMC12669032.
# Tests used:
# [1] = tested on: Roseburia intestinalis; test: growth AUC relative to DMSO control (median of replicates) (fraction); higher = more growth (less inhibition), active = hit call of the paper; conditions: 20 µM; 24 h
# In short: (§1)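 Gut bacterial monocultures were grown anaerobically at 37 °C in mGAM, starting at OD600 0.05, with 20 µM compound (1% DMSO) in round-bottom 96-well plates under pierced gas-permeable seals. OD600 was read hourly for 24 h. Area under the growth curve (minimum OD set to 0) was normalised to the plate median of DMSO controls, or to row and column medians on the industrial chemical plate. The value is the median of three biological replicates grown on separate days.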
# [2] = tested on: Streptococcus salivarius; test: as above; conditions: 20 µM; 24 h
# In short: as §1
SMILES,growth AUC [1],growth AUC [2]
CN(C)C(=O)NC1CCCCCCC1,1.08 (inactive),1.05 (inactive)
CN(C)C(=O)Nc1ccccc1,0.983 (inactive),0.969 (inactive)
CCNc1nc(NCC)nc(OC)n1,0.993 (inactive),1.01 (inactive)
CCc1nc2ncnn2c(N)c1CCCCCC(=O)O.Cl,0.955 (inactive),1.02 (inactive)
CC(C)COC(=O)COc1cc(Cl)c(Cl)cc1Cl,1.01 (inactive),0.958 (inactive)
CCc1cccc(C)c1N(COC(C)C)C(=O)CCl,1.01 (inactive),1.01 (inactive)
CCSC(=O)COc1ccc(Cl)cc1C,0.969 (inactive),0.915 (inactive)
CCCCCCC(C)OC(=O)COc1nc(F)c(Cl)c(N)c1Cl (configuration not stated),0.967 (inactive),0.966 (inactive)
CCCCCCCCCCCC[N+](C)(C)Cc1ccc(CC)cc1.[Cl-],0.0285 (active),1.03 (inactive)
O=C(O)Cc1c(Cl)ccc(Cl)c1Cl,0.979 (inactive),1.01 (inactive)
CCCC(C)(C)C(=O)Nc1ccc(Cl)cc1,0.945 (inactive),0.963 (inactive)
NC1=C(Cl)C(=O)c2ccccc2C1=O,0.963 (inactive),1 (inactive)
O.O.O=[N+]([O-])c1ccc([O-])cc1.[Na+],0.999 (inactive),1.05 (inactive)
C=C1C[C@]23C[C@@]1(O)CC[C@H]2[C@@]12C=C[C@H](O)[C@@](C)(C(=O)O1)[C@H]2[C@@H]3C(=O)O,0.881 (inactive),0.904 (inactive)
CNc1nc(NC(C)C)nc(SC)n1,0.995 (inactive),0.975 (inactive)
CCOC(=O)C1=NN(c2ccc(Cl)cc2Cl)C(C)(C(=O)OCC)C1 (configuration not stated),0.952 (inactive),0.994 (inactive)
COCCCNc1nc(NC(C)C)nc(SC)n1,0.995 (inactive),0.969 (inactive)
CCN(CC)C(=O)SCc1ccccc1Cl,1.01 (inactive),1.02 (inactive)
CSc1nnc(C(C)(C)C)c(=O)n1/N=C/C(C)C,1.07 (inactive),1 (inactive)
CCNc1nc(N)nc(Cl)n1,1.01 (inactive),1.03 (inactive)
C/C=C/C=C/CCCCCCCO,1 (inactive),0.994 (inactive)

SMILES,growth AUC [1],growth AUC [2]
CCOC(=O)/C(Cl)=C/c1cc(N2C(=O)C3=C(CCCC3)C2=O)ccc1Cl,0.981 (inactive),0.96 (inactive)
Cn1cc(C(=O)Nc2ccc(F)cc2-c2ccc(Cl)c(Cl)c2)c(C(F)F)n1,0.989 (inactive),0.897 (inactive)
CCNc1nc(NC(C)CC)nc(OC)n1 (configuration not stated),1.07 (inactive),1.02 (inactive)
CC(C)CCCCCOC(=O)C(C)Oc1ccc(Cl)cc1Cl (configuration not stated),1.03 (inactive),0.982 (inactive)
c1ccc2cc3c(ccc4ccccc43)cc2c1,1.01 (inactive),0.962 (inactive)
C#CCN(C)c1c(C#N)cnn1-c1nn2c(c1Cl)CCCC2,1.02 (inactive),1.03 (inactive)
CCOCOc1ccc(C(=O)Nc2cccc(Cl)c2Cl)cc1,1 (inactive),0.989 (inactive)
CCOCN(C(=O)C(=O)O)c1c(C)cccc1CC,0.996 (inactive),1.04 (inactive)
O=C(Oc1ccccc1)n1c(C(F)(F)F)nc2cc(Cl)c(Cl)cc21,0.797 (active),0.342 (active)
CN(C)C=O,1.1 (inactive),0.999 (inactive)
COC(=O)CCCOc1ccc(Cl)cc1Cl,0.887 (inactive),0.931 (inactive)
c1ccc(Nc2ccccc2)cc1,1.01 (inactive),1.02 (inactive)
CCOC(N)=O,1.05 (inactive),1.01 (inactive)
c1ccc2c(c1)-c1cccc3c1c-2cc1ccccc13,0.998 (inactive),1.03 (inactive)
COc1nc(N)nc(C(F)(F)F)n1,1.05 (inactive),1 (inactive)
Cc1cc(N(C)C)nc(Cl)n1,1.01 (inactive),1.04 (inactive)
CCCCN(C)C(=O)Nc1ccc(Cl)c(Cl)c1,0.956 (inactive),0.971 (inactive)
CC(C)c1cccc2c(=O)c3ccccc3sc12,1.02 (inactive),1.05 (inactive)
CC(C)([CH2][Sn]([CH2]C(C)(C)c1ccccc1)([CH2]C(C)(C)c1ccccc1)[O][Sn]([CH2]C(C)(C)c1ccccc1)([CH2]C(C)(C)c1ccccc1)[CH2]C(C)(C)c1ccccc1)c1ccccc1,1.02 (inactive),0.972 (inactive)
Cc1nc(C(F)(F)F)c(C(=O)Nc2c(Br)cc(OC(F)(F)F)cc2Br)s1,1.08 (inactive),0.972 (inactive)
